Source: PubChem (The Scripps Research Institute Molecular Screening Center)
hcDAF12 agonist: activators of H. contortus DAF-12 nuclear receptor. 1.4% of 370,000 active. activation, % at 6.8 µM. HEK293 hcDAF-12 lit1-tk-luc reporter, luminescence; 0% DMSO, 100% Δ7-dafachronic acid;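 active = activation above the mean of all tested compounds plus 3 SD, cut at about 5.5% in these data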;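 note: 100% = response to 3 µM Δ7-dafachronic acid high control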
SMARCA2 act: activators of SMARCA2 function; MG213 cells, MMTV-luciferase reporter, dexamethasone, overnight; activation, % at 9.1 µM; 1% of 370,000 active; in the data active = activation above about 7.8%;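 note: 0% = vehicle wells and 100% = reference activator wells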
DAX1 inh-1: blocks DAX1 repression of SF-1 activated StAR promoter; 1.1% of 370,000 active; inhibition, % at 6.8 µM; HEK293T StAR-luciferase reporter, SF-1/DAX-1 repression relief;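 active = inhibition above the mean over all tested compounds plus 3 SD, cut at about 3.6% in these data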;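 note: 0% = DAX-1 cells with DMSO and 100% = cells lacking DAX-1 with DMSO; higher inhibition means more luminescence from relief of DAX-1 repression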
DAX1 inh-2: inhibits human nuclear receptor DAX1; HEK293 Gal4-DAX1 luciferase reporter, luminescence; 0.99% of 340,000 active; inhibition, % at 6.75 µM; P51843; AID 504766;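 active = inhibition above the mean over all tested compounds plus 3 SD, cut at about 4.2% in these data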;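 note: 0% = DAX1-transfected cells with DMSO and 100% = empty-vector control cells with DMSO; inhibition shows as a rise in luminescence from relieved DAX1 repression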
Target sequence (P51843 207-470 limits assumed): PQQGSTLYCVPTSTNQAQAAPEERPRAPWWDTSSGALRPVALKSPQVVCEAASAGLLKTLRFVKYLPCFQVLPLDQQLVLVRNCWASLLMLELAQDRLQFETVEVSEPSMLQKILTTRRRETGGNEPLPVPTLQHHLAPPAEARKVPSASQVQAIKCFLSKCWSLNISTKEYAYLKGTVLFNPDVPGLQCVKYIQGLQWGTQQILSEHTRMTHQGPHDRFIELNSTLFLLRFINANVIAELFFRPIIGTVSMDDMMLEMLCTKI
hgDAF12 agonist: activates the H. glycines DAF-12 receptor ligand-binding domain; AID 687014; activation, % at 6.8 µM; 1.8% of 370,000 active; HEK293 GAL4-hgDAF12 UAS-luciferase reporter, agonist luminescence; normalized to butyrate control;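 active = activation above a cutoff set at the mean of all screened compounds plus 3 SD, cut at about 10% in these data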;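 note: 0% = DMSO wells and 100% = sodium butyrate wells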
ssDAF12 agonist: S. stercoralis DAF-12 activation, primary screen. activation, % at 6.8 µM. HEK293 ssDAF-12/GRIP1 lit1-tk-luc reporter, luminescence; % of 3 µM dafachronic acid response. 1% of 370,000 active;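 active = activation above the mean over all tested compounds plus 3 SD, cut at about 0.9% in these data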;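 note: 0% = DMSO-only wells and 100% = 3 µM delta7-dafachronic acid wells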
hgDAF12 conf: hgDAF-12 agonism, confirmation assay; shares compounds with hgDAF12 agonist; HEK293 GAL4-hgDAF12 luciferase reporter, agonist mode; percent of butyrate response; activation, % at 6.8 µM; 80% of 3,300 active; AID 743050;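 active = mean activation over triplicate wells above the hit cutoff derived from the earlier primary screen, cut at about 11% in these data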;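 note: 0% = DMSO low control and 100% = 2 mM sodium butyrate high control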
LXRb DAF12 ctr: counter-screen for DAF-12 agonists: agonists of human LXR-beta; shares compounds with hgDAF12 agonist; HEK293 Gal4-LXR luciferase reporter, 24 h; activation, % at 6.8 µM; 3,300 tested, under 10 active; AID 743051;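 active = mean activation of the triplicate above a set limit carried over from the primary screen, none filed active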
Numbers without * were called inactive; . = no result shown. Rows were chosen to be rich in hits. Some 4.8% of all compounds tested hit in one or more screens of this group.

SMILES | hcDAF12 agonist | SMARCA2 act | DAX1 inh-1 | DAX1 inh-2 | hgDAF12 agonist | ssDAF12 agonist | hgDAF12 conf | LXRb DAF12 ctr
O=C(N/N=C/C1CC=CCC1)c1ccc(Cl)cc1O (configuration not stated) | 3.8 | 1.9 | 0.8 | -1.4 | 16.0* | 1.1* | 0.2 | 0.0
CCC(=O)Nc1ccc(NC(=O)C23CC4CC(CC(C4)C2)C3)cn1 | 2.4 | -2.2 | 0.1 | 3.0 | 5.5 | -0.7 | . | .
COC(=O)[C@]12C[C@H](CC(=O)N3CCN(C(=O)C4CC4)CC3)C(=O)N(CCC3=CCCCC3)C1=C[C@H](COCc1ccccc1)O[C@@H]2C | -0.7 | -1.7 | -0.8 | . | -1.2 | -0.8 | . | .
O=C(CSc1nnc(-c2ccncc2)n1-c1ccccc1)Nc1cccc2ccccc12 | -0.4 | 3.3 | 0.4 | . | -0.4 | -1.6 | . | .
CCN(Cc1ccccc1)c1ccc(N=Nc2nn(C)c(C)c2[N+](=O)[O-])cc1 | -1.9 | -0.1 | -0.1 | -0.6 | 6.8 | -1.5 | . | .
CC(=O)Cn1cnc2c(cnn2-c2ccc(C)c(C)c2)c1=O | -2.9 | 3.5 | 0.7 | 3.3 | 15.3* | 0.8 | 12.3* | 0.4
COc1ccc2nc(-n3c(O)c(C4=c5ccccc5=NC4=O)[nH]c3=S)sc2c1 | 1.1 | -0.6 | 0.5 | -1.7 | 1.6 | 0.4 | . | .
Oc1cccc2ccc(/C=C/c3ccccc3Br)nc12 | 2.5 | 5.1 | -0.2 | 3.1 | 6.5 | -0.4 | . | .
CC(C)CSc1nnc2c(n1)[nH]c1ccccc12 | 6.4* | 2.4 | 4.0* | 1.9 | 13.8* | 1.2* | 12.4* | 0.8
Nc1ccc(NC(=O)c2cccs2)cc1 | -0.7 | -4.5 | 1.4 | -0.5 | -1.2 | -1.7 | . | .
CC(=O)Nc1ccc(-c2cc(-c3ccccc3)nc(-c3ccccc3)n2)cc1 | 2.2 | -1.7 | 0.0 | 0.3 | 0.1 | -1.4 | . | .
O=C1CCC(NC(=O)Cc2ccccc2)C(=O)N1 (configuration not stated) | -1.5 | -0.2 | 0.4 | . | -0.1 | -0.4 | . | .
Cc1ccc(Nc2ncccc2C(N)=O)cc1 | 4.3 | 2.1 | 2.8 | 2.5 | 14.1* | 0.1 | 13.1* | 0.6
CCN(CC)C(=O)CSc1nnc(-c2cccs2)n1Cc1ccco1 | -1.0 | 1.1 | -0.2 | -0.7 | 0.9 | -1.1 | . | .
CCOc1cc(/C=N/NC(=O)N/N=C/c2ccc(O)c(OCC)c2)ccc1O | 5.5 | -1.2 | -0.5 | . | 14.0* | 1.1* | 16.4* | 0.8
C=CCSc1nnc(-c2ccc(Cl)cc2Cl)o1 | 3.8 | 5.7 | 3.3 | 1.7 | 13.6* | 0.4 | 14.2* | 0.8
Oc1ccc(-c2cnc3ccccc3n2)cc1 | 3.9 | 4.2 | 2.4 | 3.0 | 14.7* | -0.6 | 20.1* | 0.9
Cc1ccc2nc(C(C)(C)C)c(Cc3cccc(F)c3)n2c1 | 3.5 | 5.0 | 3.7* | . | 16.2* | 2.2* | 5.3 | 0.2
COc1ccc(N2CCN(CCCNC(=O)Cn3c(=O)c4cccn4c4c(C)ccnc43)CC2)cc1 | 0.3 | . | . | . | 1.6 | -1.5 | . | .
Cc1nc2cc(NC(=O)c3ccc(Cl)cc3)ccc2n1C | 3.9 | 2.4 | 2.3 | 0.5 | 13.3* | -0.2 | 16.3* | 0.9
COc1ccc(OC)c(C=C2CCc3ccccc3C2=O)c1 | 2.3 | -2.6 | -1.3 | . | 14.1* | -0.5 | 3.3 | 0.1
C/C(=N/NC(=O)c1ccco1)c1ccc(NC(=O)c2ccc(F)cc2)cc1 | 2.5 | 2.9 | 3.1 | 2.3 | 13.3* | -0.7 | 10.0 | 0.4
Cc1ccc(-c2nnc(CCC(=O)NCC3C4CC5CC(C4)CC3C5)o2)s1 (configuration not stated) | 4.6 | 4.3 | 2.3 | 2.8 | 13.6* | -0.2 | 10.4 | 0.3
N#C/C(=N\Nc1ccc([N+](=O)[O-])cc1)C(=N)N1CCOCC1 | -0.1 | 4.2 | 0.2 | 3.6 | 4.0 | -0.4 | . | .
Nc1ccccc1N=Cc1ccc(-c2cccc(Cl)c2)o1 | 2.8 | -2.0 | 1.6 | 3.4 | 21.7* | 1.3* | 15.3* | 0.4
